From PubChem BioAssay (Tox21)
A number with no mark means an inactive call. The source made the active and inactive calls. The call rests on the fitted dose curve; in most records, active means well fitted curve in the direction sought with a large enough effect in the repeat runs; inconclusive means weak or mixed curves; inactive means flat fitted curve, though single readings scatter.

experiment: qHTS assay to test for compound auto fluorescence at 590 nm (red) in HEK293 cell free culture (AID 720683); conditions: cell-free medium autofluorescence, Ex540/Em590 red; series mostly up to 91.3 µM
In short: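 Red-channel autofluorescence of compounds in culture medium (DMEM, 10% FBS), no cells, measured at 540/590 nm. Rose Bengal sodium is the reference fluorophore for equivalence.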
On the % scale 0 is the no-effect control and ±100 the full control effect.

| Compound | outcome | fluorescence, % of fluorescent control |
| --- | --- | --- |
| CC(=O)OC(C)(C)C | inactive | – |
| CC(C)(O)c1ccccc1 | inactive | – |
| OCC(CO)(CO)COCC(CO)(CO)CO | inactive | – |
| C[C@H](O)C(=O)Nc1c(I)c(C(=O)NC(CO)CO)c(I)c(C(=O)NC(CO)CO)c1I | – | 0.0628% [at 18.6 µM] |
| CSc1ccc(C=O)cc1 | inactive | – |
| NCC[C@H](O)C(=O)N[C@@H]1C[C@H](N)[C@@H](O[C@H]2O[C@H](CN)[C@@H](O)[C@H](O)[C@H]2O)[C@H](O)[C@H]1O[C@H]1O[C@H](CO)[C@@H](O)[C@H](N)[C@H]1O | inactive | – |
| CCN1CCN(c2cc3c(cc2F)c(=O)c(C(=O)O)cn3C2CC2)CC1 | inactive | – |
| CCCCCCCCCCCCCCC | inactive | – |
| C/C=C1\C(=O)C[C@H]2[C@@H]3CCC4=CC(=O)CC[C@]4(C)[C@H]3CC[C@]12C | inactive | – |
| c1cc(CN2CCCCC2)cc(OCCCNc2nc3ccccc3s2)c1 | inactive | – |
| CC(C)(C)N(CCO)CCO | inactive | – |
| COc1cc(C)cc(O)c1 | inactive | – |
| COc1ccc(NC(C)=O)cc1 | inactive | – |
| CC(=O)c1ccc(C)cc1 | inactive | – |
| COC(C(=O)O)c1ccccc1 (stereo not given) | inactive | – |
| COc1ccc(COC=O)cc1 | inactive | – |
| CCCCC=O | inactive | – |
| C#CC(O)CCCCC (stereo not given) | inactive | – |

| Compound | outcome | fluorescence, % of fluorescent control |
| --- | --- | --- |
| COc1cc(CCC(C)=O)ccc1O | inactive | – |
| NC(N)=NS(=O)(=O)c1ccc(N)cc1 | – | -0.0082% [at 18.6 µM] |
| NC(=O)c1ncn([C@@H]2O[C@H](CO)[C@@H](O)[C@H]2O)c1O | inactive | – |
| NC(=S)Nc1cccc2ccccc12 | – | -0.0289% [at 3.72 µM] |
| CC(=O)NC(Cc1ccccc1)C(=O)O (stereo not given) | inactive | – |
| CC(C)(O)Cc1ccccc1 | inactive | – |
| Cc1ccccc1Br | inactive | – |
| CC12CCC(CC1=O)C2(C)C (stereo not given) | inactive | – |
| C=C(C)C1CC=C(C)C(O)C1 (stereo not given) | inactive | – |
| CC1CCN(CCCC(=O)c2ccc(F)cc2)CC1 | inactive | – |
| C1CCCCCCCCCCC1 | – | -0.0432% [at 18.6 µM] |
| COC(=O)[C@H]1[C@H]2C[C@@H]3c4[nH]c5cc(OC)ccc5c4CCN3C[C@H]2C[C@@H](OC(=O)COc2ccc(OC)cc2)[C@@H]1OC | inactive | – |
| CC1=CC(=O)CCC1 | inactive | – |
| CCOC(=O)[C@H](CCc1ccccc1)N[C@@H](C)C(=O)N1CCC[C@H]1C(=O)O | inactive | – |
| CCCCCC[C@@H](CCC)C(=O)O | inactive | – |
| CCCCC1CCCCC(=O)O1 (stereo not given) | inactive | – |
| CC1=CCC2C(C1)C2(C)C (stereo not given) | inactive | – |

experiment: qHTS assay to test for compound auto fluorescence at 590 nm (red) in HepG2 cell free culture (AID 720684); conditions: cell-free medium autofluorescence, red 540/590 nm; series mostly up to 91.3 µM
In short: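 Cell-free; medium MEM + 10% FBS; compound or DMSO added by pintool; read Ex 540/Em 590 nm; Rose Bengal sodium as red reference fluorophore.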

| Compound | outcome | fluorescence, % of Rose Bengal |
| --- | --- | --- |
| CC(=O)OC(C)(C)C | inactive | – |
| CC(C)(O)c1ccccc1 | inactive | – |
| OCC(CO)(CO)COCC(CO)(CO)CO | inactive | – |
| C[C@H](O)C(=O)Nc1c(I)c(C(=O)NC(CO)CO)c(I)c(C(=O)NC(CO)CO)c1I | – | 0.0851% [at 18.6 µM] |
| CSc1ccc(C=O)cc1 | inactive | – |
| NCC[C@H](O)C(=O)N[C@@H]1C[C@H](N)[C@@H](O[C@H]2O[C@H](CN)[C@@H](O)[C@H](O)[C@H]2O)[C@H](O)[C@H]1O[C@H]1O[C@H](CO)[C@@H](O)[C@H](N)[C@H]1O | inactive | – |
| CCN1CCN(c2cc3c(cc2F)c(=O)c(C(=O)O)cn3C2CC2)CC1 | inactive | – |
| CCCCCCCCCCCCCCC | inactive | – |
| C/C=C1\C(=O)C[C@H]2[C@@H]3CCC4=CC(=O)CC[C@]4(C)[C@H]3CC[C@]12C | inactive | – |
| c1cc(CN2CCCCC2)cc(OCCCNc2nc3ccccc3s2)c1 | inactive | – |
| CC(C)(C)N(CCO)CCO | inactive | – |
| COc1cc(C)cc(O)c1 | inactive | – |
| COc1ccc(NC(C)=O)cc1 | inactive | – |
| CC(=O)c1ccc(C)cc1 | inactive | – |
| COC(C(=O)O)c1ccccc1 (stereo not given) | inactive | – |
| COc1ccc(COC=O)cc1 | inactive | – |
| CCCCC=O | inactive | – |
| C#CC(O)CCCCC (stereo not given) | inactive | – |

| Compound | outcome | fluorescence, % of Rose Bengal |
| --- | --- | --- |
| COc1cc(CCC(C)=O)ccc1O | inactive | – |
| NC(N)=NS(=O)(=O)c1ccc(N)cc1 | – | 0.343% [at 18.6 µM] |
| NC(=O)c1ncn([C@@H]2O[C@H](CO)[C@@H](O)[C@H]2O)c1O | inactive | – |
| NC(=S)Nc1cccc2ccccc12 | – | -0.172% [at 3.72 µM] |
| CC(=O)NC(Cc1ccccc1)C(=O)O (stereo not given) | inactive | – |
| CC(C)(O)Cc1ccccc1 | inactive | – |
| Cc1ccccc1Br | inactive | – |
| CC12CCC(CC1=O)C2(C)C (stereo not given) | inactive | – |
| C=C(C)C1CC=C(C)C(O)C1 (stereo not given) | inactive | – |
| CC1CCN(CCCC(=O)c2ccc(F)cc2)CC1 | inactive | – |
| C1CCCCCCCCCCC1 | – | -0.141% [at 18.6 µM] |
| COC(=O)[C@H]1[C@H]2C[C@@H]3c4[nH]c5cc(OC)ccc5c4CCN3C[C@H]2C[C@@H](OC(=O)COc2ccc(OC)cc2)[C@@H]1OC | inactive | – |
| CC1=CC(=O)CCC1 | inactive | – |
| CCOC(=O)[C@H](CCc1ccccc1)N[C@@H](C)C(=O)N1CCC[C@H]1C(=O)O | inactive | – |
| CCCCCC[C@@H](CCC)C(=O)O | inactive | – |
| CCCCC1CCCCC(=O)O1 (stereo not given) | inactive | – |
| CC1=CCC2C(C1)C2(C)C (stereo not given) | inactive | – |
